Potency data for 40 molecules are collected here from PubChem BioAssay (Tox21).

“And” between values parts separate entries of the source, which are not always exact repeats. Equal entries are not always repeated. Results filed as inconclusive are left out. Where a call stands in place of a potency, no number is given. Some structures have more than one record in an assay (separate samples or runs), and their calls can disagree. The source made the active and inactive calls. The call rests on the fitted dose curve; in most records, active means well fitted cell-killing curve with a large enough effect in the repeat runs; inconclusive means weak or mixed curves, or effect the other way; inactive means flat fitted curve, though single readings scatter.
Potency means the concentration at half of the fitted maximal effect.

A short description of the test: qHTS RealTime-Glo MT Cell Viability Assay in HEK293 cells - 8 hour (AID 1224887). Further: nearly all actives have a fitted effect of over 50% in size. The settings on record: RealTime-Glo luminescence; series mostly up to 76.8 µM. The source says:
U.S. Tox21 Program National Center for Advancing Translational Sciences [NCATS] NIH Chemical Genomics Center [NCGC] U.S. Environmental Protection Agency [EPA] National Institutes of Environmental Health Sciences [NIEHS] National Toxicology Program [NTP] U.S. Food and Drug Administration [FDA] Tox21 Assay Overview: Measure of cell viability is critical in the cell-base assay. Analysis of cell viability is necessary for the characterization of cell responses to cytotoxic drugs and environmental stress. A RealTime-Glo MT Cell Viability Assay to monitor cell viability in real time of continues cell culture during 40 hours of compound treatment was used to screen Tox21 10K library compounds in Hek293 cells. The RealTime-Glo MT Cell Viability Assay is a nonlytic, homogeneous, bioluminescent method to measure cell viability in real time using a simple, plate-based method. The assay involves adding NanoLuc luciferase and a cell-permeant prosubstrate to cells in culture. Viable cells reduce the proprietary prosubstrate to generate a substrate for NanoLuc luciferase. This substrate diffuses from cells into the surrounding culture medium, where it is rapidly used by the NanoLuc Enzyme to produce a luminescent signal. The signal correlates with the number of viable cells, making the assay well suited for cytotoxicity studies.
Tox21 Assay Protocol Summary: The mixture of Hek293 cell suspension and reagents were dispensed at 600cells/6 ul/well in 1536-well tissue culture treated black solid bottom plates using a Multidrop dispenser. After the assay plates were incubated at a 37 C/5% CO2 incubator for 5 hours, 23 nL of compounds dissolved in DMSO, positive and negative controls was transferred to the assay plate by a pintool work station. The plates were incubated at 37 C for 40 hours. The luminescence intensity were measured at 0h, 8h, 16h, 24h, 32h and 40h time points using ViewLux plate reader during compound treatment.
Take `O=S(=O)(O)NC1CCCCC1`: the Potency result was “inactive”.

Regarding `Oc1ccc(/C=C/c2cc(O)cc(O)c2)cc1`, the Potency result is “inactive”. With `NC(N)=O` the entry was “inactive”. As for `CC(C)(Oc1ccc(C2CC2(Cl)Cl)cc1)C(=O)O` (stereo not given), the entry is “inactive”; as for `COc1c2occc2cc2ccc(=O)oc12`, “inactive and 21.9 µM (active)”. As for `Cc1noc(NS(=O)(=O)c2ccc(N)cc2)c1C`, the entry is “inactive”.

As for `C/C=C/c1ccc(OC)cc1`, the Potency entry was “inactive”. With `O=NO` the entry was “inactive”; with `O=C(c1ccccc1)C(O)c1ccccc1` (stereo not given), “inactive”. With `OC(Cn1cncn1)(Cn1cncn1)c1ccc(F)cc1F` the entry was “inactive”. As for `CCCCOC(=O)CC(CC(=O)OCCCC)(OC(C)=O)C(=O)OCCCC`, the entry is “inactive”; as for `Nc1ccn([C@H]2CC[C@@H](CO)O2)c(=O)n1`, “inactive”. `O=C(O)CCCCC(=O)O`: the Potency result is “inactive”. With `Cc1ccccc1C(OCCN(C)C)c1ccccc1` (stereo not given) the entry was “inactive”; with `Cn1c(=O)c2[nH]cnc2n(C)c1=O`, “inactive”; with `NNC(=O)c1ccncc1`, “inactive”. With `CCCCCCCCCCCCCCCC(=O)O` the entry was “inactive”; with `COc1ccc2[nH]cc(CCNC(C)=O)c2c1`, “inactive”. With `NC(=O)c1ccccc1O` the entry was “inactive”; with `C1N2CN3CN1CN(C2)C3`, “inactive”. For `Nc1ccc(S(=O)(=O)Nc2nccs2)cc1`, the Potency result was “inactive”. Turning to `Nc1ccc(C(=O)O)cc1`, the Potency result was “inactive”. As for `O=C(O)CCCCCCCC(=O)O`, the entry is “inactive”; as for `CC(C)[C@@H]1CC[C@@H](C)C[C@H]1O`, “inactive”; as for `CCCCC(CC)COC(=O)/C=C/c1ccc(OC)cc1` (stereo not given), “inactive”. Turning to `Cc1cc(=O)n(-c2ccccc2)n1C`, the Potency entry was “inactive”. For `CC1(C)[C@@H]2CC[C@@]1(C)C(=O)C2`, the Potency entry was “inactive”. As for `O=C(O)c1cccnc1`, the entry is “inactive”.

Take `CCOc1ccc(NC(=O)CC(C)O)cc1` (stereo not given): the Potency result is “inactive”. With `O=C1CN(/N=C/c2ccc([N+](=O)[O-])o2)C(=O)N1` the entry was “inactive”; with `CC(O)C(=O)O` (stereo not given), “inactive”. With `O=C(O)CCC(=O)O` the entry was “inactive”.

Consider `O=C(O)c1cccc([N+](=O)[O-])c1`, for which the Potency entry was “inactive”. Regarding `C[C@]12C=CC(=O)C=C1CC[C@@H]1[C@@H]2[C@@H](O)C[C@@]2(C)[C@H]1CC[C@]2(O)C(=O)CO`, the Potency result is “inactive”. Regarding `OCCc1ccccc1`, the Potency result is “inactive”.

`Cc1ccc(S(=O)(=O)NC(=O)NN2CCCCCC2)cc1`: the Potency entry is “inactive”.

For the molecule `NC(=O)NC1NC(=O)NC1=O` (stereo not given), the Potency result was “inactive”.

For `CCCN(CCC)S(=O)(=O)c1ccc(C(=O)O)cc1`, the Potency result is “inactive”.

For the molecule `N=C(N)c1ccc(OCCCCCOc2ccc(C(=N)N)cc2)cc1`, the Potency result is “inactive”. With `Nc1ccc(S(=O)(=O)c2ccc(N)cc2)cc1` the entry was “inactive”.
